Screening data deposited in PubChem by several laboratories.
BoNT-A LC inh2: blocks Botulinum neurotoxin A light chain protease | 360,000 compounds, 0.17% hits | multiplex microsphere protease substrate cleavage, flow cytometry | inhibition, % at 10 µM | AID 588499
FBA Mtb inh: Mtb fructose-bisphosphate aldolase inhibition | 360,000 compounds, 2.3% hits | P9WQA3 | purified M. tuberculosis FBA, fluorescence read-out | inhibition, % at 1 µM; in the data active means inhibition above about 27%
Target sequence (P9WQA3 whole entry, looked up): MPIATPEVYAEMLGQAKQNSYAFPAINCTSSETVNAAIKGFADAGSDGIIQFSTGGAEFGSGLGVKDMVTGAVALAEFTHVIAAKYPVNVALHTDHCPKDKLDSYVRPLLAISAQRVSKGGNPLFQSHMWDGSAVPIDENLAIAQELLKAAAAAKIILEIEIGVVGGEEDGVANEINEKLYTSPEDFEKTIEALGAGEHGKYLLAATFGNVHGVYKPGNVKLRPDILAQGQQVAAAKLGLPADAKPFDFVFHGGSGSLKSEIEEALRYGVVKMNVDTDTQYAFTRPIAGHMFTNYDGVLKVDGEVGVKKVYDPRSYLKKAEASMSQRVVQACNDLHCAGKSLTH
GDH-TPI counter: inhibits GDH-TPI coupling enzymes, artifact for Mtb FBA screen. GDH-TPI coupled enzyme counterscreen, NADH absorbance. inhibition, % at 4.8 µM. 360,000 compounds, 1.2% hits; in the data active means inhibition above about 30%
Autofluor counter: flagged as autofluorescent in microsphere protease counterscreen. compound autofluorescence counterscreen, microsphere flow cytometry; stronger effect = higher value. fluorescence intensity (concentration not given with the values). 360,000 compounds, 3.1% hits. AID 624483; in the data active means fluorescence intensity above about 16000; inconclusive means no clear call, values can overlap the other calls
BoNT F protease: inhibitors of Botulinum neurotoxin F light chain protease; Multiplex microsphere protease cleavage assay, flow cytometry; inhibition, % at 10 µM; 360,000 compounds, 0.22% hits; AID 588497; in the data active means inhibition above about 35%, passing the limit was not always enough; inconclusive means no clear call, values can overlap the other calls
Anthrax LF inh2: inhibitors of Bacillus anthracis lethal factor protease | multiplex microsphere protease cleavage assay, LF | inhibition, % at 10 µM | AID 588501 | P15917 | 360,000 compounds, 0.12% hits
Of the large screens only hits and unclear results are named; the others gave an inactive call. A selection: hits, their analogues and other compounds. The true share with any hit is near 6.7%. Unless noted, no stated cut-off is given here; in the data, active means inhibition above about 30%; inconclusive means no clear call, values can overlap the other calls; inactive means below that.

Cc1ccc(-c2ccnc(=S)[nH]2)cc1	none
COc1ccc(/C=C/C(=O)NCCc2nc3ccccc3[nH]2)cc1	none
NC1=C(c2ccc(F)cc2)C(=O)CS1	none
C=CCN=C1S/C(=C/c2cccc([N+](=O)[O-])c2)C(=O)N1CC=C	none (no result: BoNT-A LC inh2, Autofluor counter, BoNT F protease, Anthrax LF inh2)
COC(=O)CSc1nnc(-c2ccc(S(=O)(=O)NCc3ccccc3Cl)cc2)o1	Autofluor counter 21867
Cc1cc(C)n(-c2nc3ccccc3c(=O)n2OCc2ccc(F)cc2)n1	none
Cc1cccc(NC(=S)N2CCN(S(C)(=O)=O)CC2)c1	none
COc1ccc(C2CC(c3ccccc3)=NN2C(=S)Nc2ccccc2)cc1 (stereo not drawn)	GDH-TPI counter 34.1
C/C(Cn1cnc([N+](=O)[O-])n1)=N\NC(=O)c1cccc(F)c1	BoNT F protease 36
COc1ccc(NC(=O)CNS(=O)(=O)c2ccc(Cl)cc2)cc1OC	none
Cc1ccc(-c2n[nH]c(=S)n2Cc2ccccc2)cc1	BoNT-A LC inh2 inconclusive, Autofluor counter 22893
COCCNC(=O)C1CCCN(C(=O)c2nc(C)oc2C)CC1 (stereo not drawn)	none
O=C(N/N=C/c1c(O)ccc2ccccc12)c1cccnc1	none
Cc1cccc(-c2n[nH]c(=S)n2Cc2ccccc2)c1	none
Cc1ccc(C(=O)NCC(c2ccco2)N2CCCCC2)s1 (stereo not drawn)	none
CC(C)C(c1nnnn1C(C)(C)C)N1CCC(Cc2ccccc2)CC1 (stereo not drawn)	BoNT-A LC inh2 inconclusive, Autofluor counter 18261, BoNT F protease inconclusive, Anthrax LF inh2 inconclusive
COc1ccc(-n2c(O)c(C=NCc3ccc4c(c3)OCO4)c(=O)[nH]c2=O)cc1	none
CC(C)CCn1c(=O)c(C(=O)Nc2ccccc2S(N)(=O)=O)c(O)c2ccccc21	Autofluor counter 22781
COc1cc(/C=C2/N=C(c3ccccc3F)OC2=O)cc(Cl)c1OS(C)(=O)=O	Autofluor counter 20200
O=C(CN(C(=O)Cn1nnc(-c2cccs2)n1)c1ccc2c(c1)OCCO2)NCc1ccccc1	none
CCNC(=O)C(C)NC(=O)C1=NN(c2ccccc2)C(=O)CC1 (stereo not drawn)	none
CC1(C)SC(=S)N(/N=C/c2ccccc2)C1N(O)C(=O)Nc1ccc([N+](=O)[O-])cc1 (stereo not drawn)	GDH-TPI counter 42
C=CCC(=O)OCCCCCCOc1ccc(C(=O)O)cc1	none
N#C/C(=C\Nc1ccccc1SC(F)(F)F)c1nc(-c2ccc(Cl)cc2)cs1	none
CSc1nc(SCC(=O)NC(c2ccccc2)c2ccccc2)c2c3c(sc2n1)CN(C)CC3	Autofluor counter 16363
CN(C(=O)COC(=O)c1ccccc1NCc1ccco1)c1c(N)n(Cc2ccccc2)c(=O)[nH]c1=O	FBA Mtb inh 115
CC(=O)N1c2ccc(S(=O)(=O)NCCC(=O)Nc3ccc(F)cc3C)cc2CC1C (stereo not drawn)	none
COc1ccc(C(=O)c2c[nH]c(C(=O)NCCCn3ccnc3)c2)cc1	none
C=CCn1c(CCNC(=O)c2cccs2)nnc1SCC(=O)c1ccc(Br)cc1	Autofluor counter 20927
Cc1ccc(-n2nnnc2-c2ccccc2)cc1	none
CC(=O)Nc1ccc(Br)c2ccccc12	none
CCC(=O)N1CCN(c2ccc(NC(=O)c3ccc4c(c3)OCCO4)cc2)CC1	none
Cc1cc2nc(-c3ccc(SCC(=O)Nc4ccc(S(=O)(=O)N5CCCC5)cc4)nc3)[nH]c2cc1C	GDH-TPI counter 38
COCCNS(=O)(=O)c1cc(F)ccc1OC	none
Cc1cccc(OCCC(=O)NCC(c2ccco2)N2CCCCC2)c1 (stereo not drawn)	BoNT-A LC inh2 inconclusive, Autofluor counter 20481
NCCSc1c(-c2ccc(F)cc2)[nH]c2ccccc12	none
CCOCC(=O)Nc1ccc(-c2cn3cccnc3n2)cc1	FBA Mtb inh active
Cc1ccc(Cl)cc1-c1ccc(C=Nc2ccc(N3CCOCC3)cc2)o1	GDH-TPI counter 33
CCC(=NCc1cccnc1)c1c(O)n(Cc2ccccc2)c(=O)[nH]c1=O	Autofluor counter 19069
COc1ccc(Cl)cc1NC(=O)CNc1ccccc1CN(C)C1CCCCC1	none
FC(F)(F)c1nnc2sc(-c3ccncc3)nn12	BoNT-A LC inh2 inconclusive, Autofluor counter 19007
NNC(=O)CSc1nnnn1-c1ccccc1	none
COC(=O)c1sccc1NC(=O)c1csc(C)c1	Autofluor counter 16143
O=C(Nc1ccc(Oc2cccnc2)cc1)c1ccc([N+](=O)[O-])cc1	none
COc1cc(OC)c(C(=O)Nc2ccc(S(=O)(=O)Nc3ncccn3)cc2)cc1OC	Autofluor counter 21604
CCc1nnc(NC(=O)CCN2C(=O)c3ccccc3C2=O)s1	Autofluor counter 22862
O=C(OCC#CCSc1nc2ccccc2s1)c1ccco1	Autofluor counter 19554
COc1ccc(NC(C)=O)cc1S(=O)(=O)N1CCN(C(=O)c2ccccc2F)CC1	none
Cc1cn([C@H]2C[C@H](O)[C@@H](CNS(=O)(=O)N3CCCC3)O2)c(=O)[nH]c1=O	none
O=C(Cc1ccc(Br)cc1)c1ccc(O)cc1O	GDH-TPI counter 41
CC(C)(C)C1CCc2onc(C(=O)NCc3ccc(F)cc3)c2C1 (stereo not drawn)	Autofluor counter 22455
Cc1cccc(CSCc2ccc(C(=O)NC(C)C)o2)c1	none
O=C(CNc1ccccc1)N/N=C/c1ccc([N+](=O)[O-])o1	Autofluor counter 24670
S=C(NC1CCCCC1)c1ccc2c(c1)OCO2	Autofluor counter 20422
COc1ccc(-c2nnc(-c3ccc(N(C)C)cc3)o2)cc1	none
CCCNC(=O)Cn1c(=O)/c(=C\c2ccc(-c3cccc([N+](=O)[O-])c3)o2)s/c1=C\C(=O)C(C)(C)C	BoNT-A LC inh2 32.6
CCCCOC(=O)Nc1nnc(COc2ccccc2)s1	Autofluor counter 16850
O=C(Nn1c(C2CC2)nc2ccccc2c1=O)c1ccco1	Autofluor counter 20747
CC(C)n1c(=N)c(C(=O)NCCc2ccccc2)cc2c(=O)n3ccccc3nc21	FBA Mtb inh active
C=C(C)CSc1nnc(-c2cccc(Cl)c2)n1N	Autofluor counter 21220
O=C(O)c1oc2ccccc2c1-n1cccc1	Autofluor counter 16703
C=CCNc1oc(-c2ccc(OC)cc2)nc1C#N	FBA Mtb inh 127
Cc1nc(SCC(=O)N2CCN(C(=O)c3cccs3)CC2)c2c(C)c(C)sc2n1	none
CC1=C(C(=O)Nc2ccc(Cl)cc2)C(c2cccs2)n2nnnc2N1 (stereo not drawn)	BoNT-A LC inh2 inconclusive, Autofluor counter 23559
Cc1ccc(C(=O)NC(C)c2ccc(-n3ccnc3)cc2)cc1S(=O)(=O)N1CCOCC1 (stereo not drawn)	none
CSCc1c(C(=O)OCC(=O)NC2CCCCC2)oc2ccccc12	none (no result: BoNT-A LC inh2, Autofluor counter, BoNT F protease, Anthrax LF inh2)
COc1ccc(C(=O)/C=C/Nc2cc(C)on2)cc1	GDH-TPI counter 41
COc1ccc(-c2nc(C#N)c(NCc3ccco3)o2)cc1	FBA Mtb inh 117
Cc1cc(C)cc(OCC(=O)Nc2cccc(C(=O)O)c2)c1	BoNT-A LC inh2 inconclusive, Autofluor counter 17933
